Assay results from PubChem BioAssay (Tox21).
The source made the active and inactive calls. Calls come from the whole dose curve; as a rule, active = well fitted inhibition curve with a large enough effect in the repeat runs (not every such curve was filed as active); inconclusive = weak or mixed curves; inactive = flat fitted curve, though single readings scatter.
% is set by controls: 0 for no effect and ±100 for the full control effect.

These compounds were tested against Thyrotropin-releasing hormone receptor (Homo sapiens) (UniProt P34981) (assay: qHTS assay to identify small molecule antagonists of the thyrotropin-releasing hormone receptor (TRHR) signaling pathway (AID 1346877)). Conditions: TRHR-HEK293, TRH-induced calcium fluorescence, antagonist mode; series mostly up to 51.3 µM; activity, negative = inhibition: at the top concentration.
Chain of Thyrotropin-releasing hormone receptor (Homo sapiens) (P34981 whole entry, looked up): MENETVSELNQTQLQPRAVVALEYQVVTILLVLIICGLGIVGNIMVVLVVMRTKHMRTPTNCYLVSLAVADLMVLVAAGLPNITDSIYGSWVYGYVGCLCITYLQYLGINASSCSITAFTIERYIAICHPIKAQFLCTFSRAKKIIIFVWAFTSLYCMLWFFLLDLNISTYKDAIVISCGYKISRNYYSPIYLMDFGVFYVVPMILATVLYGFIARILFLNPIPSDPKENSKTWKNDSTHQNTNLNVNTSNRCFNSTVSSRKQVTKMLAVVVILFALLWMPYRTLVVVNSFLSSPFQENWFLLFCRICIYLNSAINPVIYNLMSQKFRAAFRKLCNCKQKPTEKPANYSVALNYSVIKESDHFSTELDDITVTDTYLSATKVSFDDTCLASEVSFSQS
Text: National Center for Advancing Translational Sciences [NCATS]
NIH Chemical Genomics Center [NCGC]
U.S. Environmental Protection Agency [EPA]
National Institutes of Environmental Health Sciences [NIEHS]
National Toxicology Program [NTP]
U.S. Food and Drug Administration [FDA]
Thyrotropin-releasing hormone (TRH) receptor (TRHR) is a G-protein-coupled receptor which binds the tripeptide thyrotropin releasing hormone. TRHR is found in the brain and, when bound by TRH, acts (through phospholipase C) to increase intracellular inositol trisphosphate. It plays a crucial role in the anterior pituitary where it controls the synthesis and secretion of thyroid stimulating hormone and prolactin. The TRHR-Hek293 assay is a cell-based assay, and it has the potential to screen G protein-coupled receptors. A compound/drug can either activate (agonist) or suppress (antagonist) GPCRs that can be monitored by levels of intracellular calcium. In this assay, the Tox21 10K compound library was screened to identify potential TRHR antagonists.
Tox21 Assay Protocol Summary:
The TRHR-Hek293 cells were dispensed at 1500cells/4uL/well in 1536-well black-clear bottom plates using a Multidrop dispenser. After the assay plates were incubated at a 37 C/5% CO2 incubator for 18 hours, 4 uL of Dye-Loading Solution was added to each well. The plates were incubated at 37 C for 2 hours. For agonist mode, 23 nL of compounds dissolved in DMSO, positive controls or DMSO only was transferred to the assay plate by a pin tool. The fluorescence intensity in the plates was measured using FDSS 7000EX kinetic plate reader for 3 min at 1 sec intervals. For antagonist mode, 23 nL of compounds dissolved in DMSO, positive controls or DMSO only was transferred to the assay plate by a pin tool. After 5 min incubation at room temperature, 1 uL of TRH was added on the top of the cell/compound mixtures to achieve a final agonist concentration of 1 nM. The fluorescence intensity in the plates was measured using FDSS 7000EX kinetic plate reader for 3 min at 1 sec intervals. Each test compound was measured at 15 concentrations and in triplicates.
`CCC(C)OC(=O)N1CCCCC1CCO` (stereo not given) was tested, and the “activity, negative = inhibition” value was -5.84% (inactive). `CCN(CC)C(=O)c1ccc(O)c(OC)c1` was tested, and the “activity, negative = inhibition” value was 1.09% [at 23.6 µM] (inactive). In the case of `CCC(=O)c1cccc(Cl)c1`, the “activity, negative = inhibition” value is reported as 1.05% (inactive). With `O=C1OC(=O)c2cc([N+](=O)[O-])ccc21` the “activity, negative = inhibition” value was 0.0291% (inactive). For `COc1cc(O)cc(O)c1`, the “activity, negative = inhibition” value was 2.43% [at 23.6 µM] (inactive). In the case of `COCc1ccc(COC)cc1`, the “activity, negative = inhibition” value is reported as 0.905% (inactive). With `O=C(O)c1ccc[n+]([O-])c1` the “activity, negative = inhibition” value was 4.06% [at 23.6 µM] (inactive). In the case of `O=[N+]([O-])c1ccc(CCO)cc1`, the “activity, negative = inhibition” value is reported as 1.61% (inactive). `CN1[C@@H]2CC[C@H]1CC(NC(=O)n1c(=O)[nH]c3ccccc31)C2` (stereo not given in full) was tested, and the “activity, negative = inhibition” value was 3.75% [at 23.6 µM] (inactive). `NC(=O)c1ncn([C@@H]2O[C@H](CO)[C@@H](O)[C@H]2O)c1O` was tested, and the “activity, negative = inhibition” value was -0.883% [at 23.6 µM] (inactive). `CC/C=C\C#N` was tested, and the “activity, negative = inhibition” value was 2.32% (inactive). For `C#CC(C)(O)CC(C)C` (stereo not given), the “activity, negative = inhibition” value was -2.98% (inactive). In the case of `NS(=O)(=O)c1cc(C2(O)NC(=O)c3ccccc32)ccc1Cl` (stereo not given), the “activity, negative = inhibition” value is reported as -7.68% [at 23.6 µM] (inactive). `COc1ccc(N=[N+]([O-])c2ccc(OC)cc2)cc1` was tested, and the “activity, negative = inhibition” value was -3.4% (inactive). In the case of `C1CCCCCCCCCCC1`, the activity, negative = inhibition is reported as -13.6% [at 10.5 µM] (inactive). `CCCC(=O)O[C@]1(C(=O)CCl)[C@@H](C)C[C@H]2[C@@H]3CCC4=CC(=O)C=C[C@]4(C)[C@@]3(F)C(=O)C[C@@]21C` was tested, and the “activity, negative = inhibition” value was -2.3% [at 23.6 µM] (inactive). For `CCC(=O)Nc1cccc(N)c1`, the “activity, negative = inhibition” value was 4.19% (inactive). With `O=c1[nH]c(=O)n([C@H]2O[C@H](CO)[C@@H](O)[C@@H]2O)cc1/C=C\Br` the “activity, negative = inhibition” value was 1.77% [at 23.6 µM] (inactive). For `Cc1c(C)n(CCN(C)C)c2ccc(C(=O)OCCN(C)C)cc12`, the “activity, negative = inhibition” value was -0.636% [at 23.6 µM] (inactive). With `CCN1CCCC1CNC(=O)c1cc(S(N)(=O)=O)ccc1OC` (stereo not given) the “activity, negative = inhibition” value was 0.435% (inactive). For `CC(C)c1cccc(O)c1`, the “activity, negative = inhibition” value was 0.242% (inactive). For `CO[Si](CCCNCCC[Si](OC)(OC)OC)(OC)OC`, the “activity, negative = inhibition” value was 5.94% (inactive). For `CC(C)CCCCCCN`, the “activity, negative = inhibition” value was -0.181% (inactive). With `CC/C=C\CCCCO` the “activity, negative = inhibition” value was 0.425% (inactive). For `O=C(O)c1cccc(C(=O)O)n1`, the “activity, negative = inhibition” value was 2.92% (inactive). For `CC1(C)OC(=O)Nc2ccc(Br)cc21`, the “activity, negative = inhibition” value was 5.3% [at 23.6 µM] (inactive). `CC1=CCC2C(C1)C2(C)C` (stereo not given) was tested, and the “activity, negative = inhibition” value was -2.33% (inactive). With `C=C(C)C(=O)OCCCCCCCCCCCCCCCCCC` the activity, negative = inhibition was -4.03% [at 10.5 µM] (inactive). With `NC(=O)c1ncn([C@@H]2O[C@H](CO)[C@@H](O)[C@H]2O)c1N` the “activity, negative = inhibition” value was 1.89% [at 23.6 µM] (inactive). With `CC(=O)c1ccc(C)cc1` the “activity, negative = inhibition” value was 1.31% (inactive). In the case of `CC(=O)OC(C)(C)C`, the “activity, negative = inhibition” value is reported as -3.44% (inactive). For `N#CCN(CC#N)CCN(CC#N)CC#N`, the “activity, negative = inhibition” value was 3.7% (inactive). In the case of `CCCCC1CCCCC(=O)O1` (stereo not given), the “activity, negative = inhibition” value is reported as -0.195% (inactive). In the case of `NC(=O)c1c(Cl)cccc1Cl`, the “activity, negative = inhibition” value is reported as -5.22% (inactive). `C(=C(c1ccccc1)c1ccccc1)c1ccccc1` was tested, and the “activity, negative = inhibition” value was 3.57% (inactive). `C=CC(=O)N1CCOCC1` was tested, and the “activity, negative = inhibition” value was 2.27% (inactive). For `CO[Si](OC)(OC)OC`, the “activity, negative = inhibition” value was -1.77% (inactive). With `CC(O)CN(CCCN(C)C)CCCN(C)C` (stereo not given) the “activity, negative = inhibition” value was 0.309% (inactive). `CC(C)=CC(=O)O` was tested, and the “activity, negative = inhibition” value was -1.3% (inactive). `Nc1nc2c(ncn2CCC(CO)CO)c(=O)[nH]1` was tested, and the “activity, negative = inhibition” value was 2.65% [at 23.6 µM] (inactive).
